Only some compounds are listed: those with a hit (about 10% of all), similar ones and a draw of the others.
G9a inh – inhibitors of human histone lysine methyltransferase G9a | Q96KQ7 | G9a H3K9 monomethylation, AlphaScreen, 2 h | Potency, µM (highest dose often 102 µM), inactives show at the top dose activity, negative = inhibition, hits mostly inhibitors | 8.8% of 350,000 active | AID 504332; further: on the % scale 0 is the no-effect control and ±100 the full control effect; nearly all actives have a fitted effect of over 75% in size
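AlphaScreen detection with an anti-monomethyl H3K9 antibody quantified product after a 2 h room-temperature reaction containing 500 nM biotinylated H3K9 peptide, 20 µM SAM and 20 nM enzyme, which had been preincubated 15 min with compound.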
HP1b binding inh – HP1-beta chromodomain-methylated histone interaction inhibition. AID 540317. Potency, µM (titrated, usually from 114 µM), for the others: at the top dose activity change, negative = inhibition, most hits filed as inhibitors. P83916. AlphaScreen HP1-beta / biotin-H3K9me3 peptide binding. 0.56% of 390,000 active; further: nearly all actives have a fitted effect of over 70% in size
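AlphaScreen: HP1-beta (50 nM) preformed 30 min with biotin-H3(1-18)K9me3 peptide (50 nM) in PBS pH 7.4, 0.01% Tween-20. Compound added for 30 min at RT, then streptavidin donor/nickel chelate acceptor beads (10 ug/mL) for 30 min.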
GLS inh – glutaminase GLS (human) inhibition. Potency, µM (top dose mostly 45.5 µM), for the others: at the top dose activity change, negative = inhibition, hits mostly inhibitors. O94925. GLS enzymatic activity, qHTS titration. 0.21% of 410,000 active; further: on the % scale 0 is the no-effect control and ±100 the full control effect
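Compounds were pin-transferred onto hKGA, after which L-glutamine (1 mM solution) and a detection mix of glutamate oxidase, HRP and Amplex Red were added. Initial and 30 min RT fluorescence reads were collected.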
BAZ2B inh – blocks human BAZ2B. AID 504333. AlphaScreen BAZ2B-H3K14Ac peptide displacement. 4.4% of 360,000 active. Potency, µM (series often up to 114 µM), without a hit: at the highest dose activity change, negative = inhibition, hits mostly inhibitors. Q9UIF8; further: on the % scale 0 is the no-effect control and ±100 the full control effect; nearly all actives have a fitted effect of over 60% in size
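Compounds, titrated to a top concentration of 110 uM, were incubated 30 min at room temperature with preformed BAZ2B/acetyl-K14 H3 peptide complex (50 nM each). Proximity signal was measured by AlphaScreen after 20 min with beads.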
JMJD2A Tudor inh – inhibitors of human JMJD2A Tudor domain. O75164. AlphaScreen JMJD2A-Tudor / H3K4me3 peptide binding. Potency, µM (top dose mostly 114 µM), for inactives: at the highest dose activity change, negative = inhibition, most hits filed as inhibitors. 4.4% of 390,000 active. AID 504339; further: on the % scale 0 is the no-effect control and ±100 the full control effect; nearly all actives have a fitted effect of over 50% in size
Active calls of the source: *; u = inconclusive; x = not tested or not shown; ! = not active in a repeat; [ ] = remark or other dose. The call rests on the fitted dose curve; in most records, active means well fitted curve in the direction sought with a large enough effect; inconclusive means small, poorly fitted or top-dose-only effect, or another doubt; inactive means no such curve, though single readings can be large; an effect the other way counts as inactive or inconclusive. Potency means the concentration at half of the fitted maximal effect.

SMILES	G9a inh	HP1b binding inh	GLS inh	BAZ2B inh	JMJD2A Tudor inh
Cc1cc(=O)[nH]c(NN=Cc2cc(Br)ccc2O)n1	x	17%	5%	x	79µM*
CCCC(=O)Nc1nc(C)c(-c2csc(Nc3ccc(Cl)cc3)n2)s1	38%[0.501 µM]	u	6%	28µM*	u
N#CC1=C(N)C(C#N)(C#N)C(c2cccnc2)C2CC(c3ccccc3)CC=C12 (stereo unspecified)	x	40%	3%	-37%	-8%
OCc1cc(C(O)CNCCCCCCOCCCCc2ccccc2)ccc1O (stereo unspecified)	35µM*!	8%	36%	-2%	-24%
COc1ccc(Cl)cc1-n1c(N)c(C(N)=O)sc1=S	8.9µM*	u	-13%	-2%	u
CNC(=O)C(Sc1nc(C)nc2c1oc1ccccc12)C(C)=O (stereo unspecified)	18µM*	22%	18%	-35%	-32%
Cc1ccc(C(=O)C2=C(O)C(=O)N(Cc3ccco3)C2c2cccc(Cl)c2)o1 (stereo unspecified)	40µM*	1%	-19%	u	25µM*
COc1cc([N+](=O)[O-])cc(/C=N/NC(=O)CSc2ccccn2)c1O	x	25%	1%	u	79µM*
COc1ccc(S(=O)(=O)N(C(=O)C(C)C)c2ccc3oc(=O)sc3c2)cc1	7.9µM*	48%	-1%	u	-21%
CN1CC=C2C(C#N)=C(N)C(C#N)(C#N)C(c3ccsc3)C2C1 (stereo unspecified)	x	43%	-13%	-27%	-25%[11.4 µM]
CC(C)(C)C1CCc2c(sc(NC(=O)c3ccncc3)c2C(N)=O)C1 (stereo unspecified)	-6%[59 µM]	-1%	-1%	4%	-10%
Cc1cc(C(=O)CSc2nnnn2C)c(C)n1Cc1ccco1	u	11%	-5%	71µM*	u
COc1ccc(CNC(=O)COC(=O)c2ccc(C(=O)c3ccccc3)cc2)cc1	x	19%	-6%	x	-16%
COC(=O)c1ccc2c(=O)n(CCN3CCOCC3)c(=S)[nH]c2c1	-47%[12.7 µM]	18%	13%	-1%	56µM*
S=c1nc(COc2ccccc2)[nH]c2ccccc12	18µM*	-11%	-17%	-3%	-28%
NC(=O)c1cc([N+](=O)[O-])c(Cl)cc1NCc1ccccn1	11%[2.33 µM]	10%	4%	79µM*	56µM*
Cc1ccc(Nc2nc(N3CCOCC3)nc(N3CCOCC3)n2)cc1C	50µM*	20%	-1%	u	-3%
O=C1CCCC2=C1C(c1ccc3c(c1)OCO3)c1c([nH]n(-c3ccccc3)c1=O)N2 (stereo unspecified)	40µM*	-4%	21%	-4%	-23%
Cc1c(C(=O)OCC(=O)NCc2ccco2)cccc1[N+](=O)[O-]	-38%[59 µM]	-14%	-13%	50µM*	u
COc1ccc2ccccc2c1CNCc1ccc(C)cc1	50µM*	u	-2%	u	22µM*
COc1ccc(C2c3c(ncn(CCN4CCOCC4)c3=N)Oc3ccc4ccccc4c32)cc1 (stereo unspecified)	23%[12.7 µM]	0%	-1%	-38%	u
O=C1Nc2cc(C(=O)NCCCN3CCCC3)ccc2S/C1=C/c1ccccc1F	14µM*	-10%[57 µM]	16%	-38%	u
O=C(CSc1nnnn1-c1ccccc1)NC(=O)NCc1ccco1	-9%[12.7 µM]	-10%	6%	u	u
CCOC(=O)C1=C(C)NC(=O)CC1c1ccccc1 (stereo unspecified)	4%[59 µM]	21%	12%	9%	-15%
Cc1cc(/C=N/NC(=O)C(=O)NCc2ccccn2)c(C)n1-c1cccc(Br)c1	50µM*	6%	-9%	50µM*	u
SMILES	G9a inh	HP1b binding inh	GLS inh	BAZ2B inh	JMJD2A Tudor inh
CC[n+]1c(/C=C(\C)Nc2ccccc2)sc2ccccc21	u	24%	-8%	50µM*	-24%
CNC(=O)C1CCC(Cn2c(=O)c3sccc3n(Cc3cc(C)ccc3C)c2=O)CC1 (stereo unspecified)	10%[59 µM]	53%	0%	-3%	-3%
Cc1ccc(C(=O)CSc2nc(C)cc(=O)[nH]2)cc1	50µM*	61%	-1%	-3%	-14%
COc1cccc(CC(NC(C)=O)C(=O)NC2CCN(C(=O)NCc3ccccc3)CC2)c1 (stereo unspecified)	-7%	4%	7%	0%	-17%
COc1ccc(Oc2ncc3nc(-c4cc(F)cc(F)c4)c(=O)n(C4CC4)c3n2)cc1	7%[0.501 µM]	x	x	x	x
CCCCNC(=O)c1sc(=S)n(-c2ccccc2OC)c1N	16µM*	u	u	-34%	-30%
COc1ccc(CN(CCC(c2ccccc2)c2ccco2)C(=O)c2ccco2)cc1 (stereo unspecified)	u	7%	-5%	u	u
